The values below come from PubChem BioAssay (NCATS).

Experiment [1] in a line: Cell Viability - NIH 3T3 (AID 541).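 For activity change, negative = cytotoxicity: plate controls were DMSO alone for no effect and tamoxifen positive control for full effect.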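 Note: cells exposed to compound for 40 hours; nearly all actives have a fitted effect of over 25% in size.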 Note: potency is the fitted concentration of half-maximal effect. The settings on record: NIH 3T3 cell viability, qHTS; activity change, negative = cytotoxicity: at 92.2 µM (top of the series). Put shortly: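 In this cytotoxicity screen, acute toxicity is scored as an ATP drop measured by CellTiter-Glo in NIH 3T3 fibroblasts following a 40 hr, 37 °C incubation with compound.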
Experiment [2] can be described thus: Cell Viability - H-4-II-E (AID 543).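 Note: cells exposed to compound for 40 hours; nearly all actives have a fitted effect of over 35% in size.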 Note: potency is the fitted concentration of half-maximal effect. Summed up: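 AC50 from Hill-modelled qHTS concentration-response curves. H-4-II-E rat hepatoma cells in complete medium, 40 hr exposure at 37 °C, viability by CellTiter-Glo ATP luminescence.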
A short description of experiment [3]: MultiTox-Fluor Cytotoxicity Assay - LYMP1-001 - Live Cells (AID 947).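 Note: 0% = DMSO only and full inhibition = tetraoctylammonium bromide control.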
A short description of experiment [4]: Cell Viability - LYMP2-018 (AID 985).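 Note: plate controls were DMSO only for no effect and tetraoctylammonium bromide at 92 µM for full effect; nearly all actives have a fitted effect of over 50% in size.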 Put shortly:
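In this qHTS viability assay, cells are treated for 24 hr and cellular ATP is quantified by luciferase-based luminescence, with tetraoctylammonium bromide as positive control.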

Experiment [5] in a line: Cell Viability - LYMP2-024 (AID 988).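 Note: plate controls were DMSO only for no effect and 92 µM tetraoctylammonium bromide for full effect; nearly all actives have a fitted effect of over 60% in size.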 Put shortly: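 Cells at 2500 per well received compound for 24 hr after a 5 hr settling period. Viability was scored by CellTiter-Glo luminescence, with AC50 from Hill fits.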
Experiment [6] addresses Estrogen receptor (Homo sapiens) (UniProt P03372). The experiment in a line: qHTS assay for small molecule antagonists of estrogen receptor alpha signaling (AID 588513; active = well fitted curve in the direction sought with a large enough effect in the signal ratio, with a control signal flat, not every such curve was filed as active; the % refers to the signal ratio; note: % is set by controls: 0 for no effect and ±100 for the full control effect). Put shortly:
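Beta-lactamase reporter, antagonist mode, HEK 293 GripTite cells; 0.5nM E2 stimulus, 18 h, 37 C; CCF4 dye 2 h RT; fluorescence. IC50 and efficacy from Hill fits, normalized to E2 and DMSO.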

The target is the same in experiment [7]. The experiment in a line: qHTS assay for small molecule agonists of estrogen receptor alpha signaling (AID 588514; calls by dose curve; note: nearly all actives have a fitted effect of over 70% in size; note: potency is the fitted concentration of half-maximal effect;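 for activation: 0% = vehicle only and 100% = reference agonist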). Put shortly: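 Fluorescence from CCF4 cleavage reports ER-alpha-driven beta-lactamase expression in HEK 293 cells treated 18 hrs at 37 C. Data normalized to 17-beta-estradiol (20 nM) and DMSO, fitted to Hill equation.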
Experiment [8] concerns the target Glucocorticoid receptor (Homo sapiens) (UniProt P04150). The experiment in a line: qHTS assay for small molecule antagonists of glucocorticoid receptor signaling (AID 588533; active = well fitted inhibition curve with a large enough effect in the signal ratio, with a control signal flat, not every such curve was filed as active; the % refers to the signal ratio;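 note: cells stimulated with 2 nM dexamethasone as agonist; % is set by controls: 0 for no effect and ±100 for the full control effect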). Put shortly: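 Antagonist-mode qHTS: compound titrations added to GRE-bla HeLa cells, then dexamethasone 2 nM final; 18 h, 37 C. CCF4 FRET fluorescence normalized to dexamethasone and DMSO; IC50 from Hill fit.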
(In general: Quantitative high-throughput screening tests each substance at several concentrations.)

Experiment [9] addresses Peroxisome proliferator-activated receptor delta (Homo sapiens) (UniProt Q03181). The experiment in a line: qHTS assay for small molecule agonists of peroxisome proliferator-activated receptor delta signaling (AID 588534; calls by dose curve;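 note: 0% = DMSO basal wells and 100% = positive control agonist at 10 µM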). Summed up:
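EC50 and efficacy values derive from Hill fits of a concentration series in a beta-lactamase reporter cell assay. Exposure is 18 hrs at 37 C, with CCF4 fluorescence as the readout.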

Experiment [10] deals with Peroxisome proliferator-activated receptor gamma (Homo sapiens) (UniProt P37231). The experiment in a line: qHTS assay for small molecule agonists of peroxisome proliferator-activated receptor gamma signaling (AID 588536; active = well fitted curve in the direction sought with a large enough effect in the signal ratio, with a control signal flat, not every such curve was filed as active; the % refers to the signal ratio;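 note: 0% = DMSO basal wells and 100% = rosiglitazone at 2 µM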). Put shortly: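 Cells were plated and held 6–6.5 h at 37 C, then compounds were added as a titration series. After a further 16 h, CCF4 dye was loaded for 2 h at room temperature and emission at 460/530 nm recorded.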

Experiment [11] shares this target. The experiment in a line: qHTS assay for small molecule antagonists of peroxisome proliferator-activated receptor gamma signaling (AID 588537; active = well fitted inhibition curve with a large enough effect in the signal ratio, with a control signal flat, not every such curve was filed as active; the % refers to the signal ratio;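 note: reporter cells co-stimulated with 50 nM rosiglitazone agonist during compound treatment; % of control where 0% means no effect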). Put shortly:
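Read-out: CCF4 fluorescence (ex 405, em 460/530 nm) after 2 h at RT. Cells were HEK293 carrying a UAS-bla reporter and treated 16 h at 37 C with compound plus rosiglitazone (50 nM final). Normalized to rosiglitazone and DMSO.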

Experiment [12] deals with Voltage-gated inwardly rectifying potassium channel KCNH2 (Homo sapiens) (UniProt Q12809). The experiment in a line: qHTS Assay for Small Molecule Inhibitors of the Human hERG Channel Activity (AID 588834).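 Note: top concentration of the series differs between compounds; % is set by controls: 0 for no effect and ±100 for the full control effect; lower thallium flux fluorescence means stronger hERG block; nearly all actives have a fitted effect of over 50% in size.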 Put shortly: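 Thallium-flux (FluxOR) read-out on FDSS: fluorescence read 10 s before and 2 min after stimulation buffer. hERG-BacMam-transduced U2OS cells, compound exposure about 10 min. AC50 by standard Hill equation.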

Experiment [13] can be described thus: qHTS assay for small molecule activators of the nuclear factor-kappa B (NF-kB) signaling pathway (AID 651749; active = well fitted activation curve with a large enough effect in the signal ratio; the % refers to the signal ratio; note: % of control where 0% means no effect). The settings on record: NF-kB-bla ME-180 cells, beta-lactamase FRET ratio, 16 h; stronger effect = higher value. Put shortly: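 NF-kB-bla ME-180 cells, 2,000/well; 23 nL compound or DMSO pinned; 16 hr, 37C/5% CO2; beta-lactamase FRET read-out.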
Experiment [14] in a line: qHTS assay for small molecule disruptors of the mitochondrial membrane potential - 5 hr assay (AID 651755; calls by dose curve; note: nearly all actives have a fitted effect of over 40% in size; note: potency is the fitted concentration of half-maximal effect). Summed up: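 Read-out: ratiometric Mito-MPS fluorescence, green monomer (ex 490/em 535) vs red mitochondrial aggregate (ex 540/em 590). HepG2 cells treated 5 hr at 37C before 30 min dye loading.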
Experiment [15] can be described thus: qHTS assay for environmental chemicals that activate the Aryl hydrocarbon Receptor (AhR) signaling pathway (AID 651777). For activation: % of control where 0% means no effect. Note: nearly all actives have a fitted effect of over 15% in size. Note: potency is the fitted concentration of half-maximal effect. Particulars: 1A2-DRE human hepatoma cells, luciferase, 24 h; activation: stronger effect = higher value. Put shortly:
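Concentration–response screening used 1,200 1A2-DRE cells per well, 24 hr compound exposure (37 C, 5% CO2), and One-Glo luminescence as the AhR-driven CYP1A2 reporter signal.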

Experiment [16] is described as follows: Cell Viability - LYMP2-014 (AID 983).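 Note: cells exposed to compound for 24 h at 37 °C; plate controls were DMSO only for no effect and 92 µM tetraoctylammonium bromide for full effect; nearly all actives have a fitted effect of over 50% in size.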 Put shortly:
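Quantitative HTS in lymphoblastoid cells: 24 hr compound exposure, then CellTiter-Glo ATP luminescence. Positive control was tetraoctylammonium bromide, 6.4pM to 92 uM.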

Experiment [17] deals with Glucocorticoid receptor (Homo sapiens) (UniProt P04150). Briefly: qHTS assay for small molecule agonists of glucocorticoid receptor signaling (AID 588532; active = well fitted curve in the direction sought with a large enough effect in the signal ratio, with a control signal flat; the % refers to the signal ratio;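 note: 100% = dexamethasone at 0.1 µM and 0% = DMSO only wells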). Particulars: HeLa MMTV-bla, beta-lactamase ratio, agonist, 18 h; stronger effect = higher value; percent of dexamethasone control, DMSO zero. Summed up: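 MMTV-bla HeLa beta-lactamase reporter cells in 1% charcoal/dextran FBS medium, compounds up to 92 uM for 18 h at 37 C, CCF4 readout; normalized to 0.1 uM dexamethasone (100%), EC50 and efficacy from Hill fits.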

The nature of experiment [18]: qHTS assay for small molecule antagonists of peroxisome proliferator-activated receptor delta signaling (AID 588535; active = well fitted inhibition curve with a large enough effect in the signal ratio, with a control signal flat, not every such curve was filed as active; the % refers to the signal ratio;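 for max response: cells co-treated with a PPAR-delta agonist as stimulator during compound exposure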). The settings on record: HEK293T PPARd-UAS-bla, beta-lactamase FRET ratio, 18 h; 460 nm channel. Summed up:
(§1)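 Beta-lactamase reporter read-out (405 nm excitation, 460/530 nm emission) after CCF4 loading for 2 hrs at RT. HEK293T PPAR-delta-UAS-bla cells, 2% charcoal/dextran FBS, compounds for 18 hrs at 37 C. Hill fit gave IC50 and efficacy.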

Experiment [19] addresses Peroxisome proliferator-activated receptor delta (Homo sapiens) (UniProt Q03181). The description is as above. Summed up: as §1
The nature of experiment [20]: qHTS assay for small molecule agonists of the antioxidant response element (ARE) signaling pathway (AID 651741; active = well fitted activation curve with a large enough effect in the signal ratio; the % refers to the signal ratio; note: potency is the fitted concentration of half-maximal effect). Summed up: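 HepG2 ARE-bla reporter cells, 2,000/well; 5 h settle at 37 C/5% CO2; compound pin transfer (23 nL, DMSO); 16 h at 37 C; LiveBLAzer B/G FRET substrate, 2 h RT; fluorescence intensity read.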

Several values for one entry are separate records, joined by “and”; a condition that tells them apart may be missing. Equal values may be shown once. Results filed as inconclusive are left out. Activity calls are given as the source filed them. Unless noted, calls come from the whole dose curve; as a rule, active = well fitted curve in the direction sought with a large enough effect; inconclusive = small, poorly fitted or top-dose-only effect, or another doubt; inactive = no such curve, though single readings can be large; an effect the other way counts as inactive or inconclusive.

Chain of Peroxisome proliferator-activated receptor gamma (Homo sapiens) (P37231 whole entry, looked up): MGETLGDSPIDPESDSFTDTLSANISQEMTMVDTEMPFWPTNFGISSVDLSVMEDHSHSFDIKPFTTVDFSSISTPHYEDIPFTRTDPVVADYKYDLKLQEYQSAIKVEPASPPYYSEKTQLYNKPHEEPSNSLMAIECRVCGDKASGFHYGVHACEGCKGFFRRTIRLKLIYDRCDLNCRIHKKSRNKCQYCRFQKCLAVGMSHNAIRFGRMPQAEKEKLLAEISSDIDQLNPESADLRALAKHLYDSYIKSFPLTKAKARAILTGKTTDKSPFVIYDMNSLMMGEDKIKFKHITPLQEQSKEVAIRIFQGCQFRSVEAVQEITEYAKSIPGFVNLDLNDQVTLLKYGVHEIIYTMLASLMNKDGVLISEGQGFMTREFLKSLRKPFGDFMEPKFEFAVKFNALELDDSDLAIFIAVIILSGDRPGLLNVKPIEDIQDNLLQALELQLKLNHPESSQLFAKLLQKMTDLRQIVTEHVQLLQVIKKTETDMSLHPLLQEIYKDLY
Chain of Estrogen receptor (Homo sapiens) (P03372 whole entry, looked up): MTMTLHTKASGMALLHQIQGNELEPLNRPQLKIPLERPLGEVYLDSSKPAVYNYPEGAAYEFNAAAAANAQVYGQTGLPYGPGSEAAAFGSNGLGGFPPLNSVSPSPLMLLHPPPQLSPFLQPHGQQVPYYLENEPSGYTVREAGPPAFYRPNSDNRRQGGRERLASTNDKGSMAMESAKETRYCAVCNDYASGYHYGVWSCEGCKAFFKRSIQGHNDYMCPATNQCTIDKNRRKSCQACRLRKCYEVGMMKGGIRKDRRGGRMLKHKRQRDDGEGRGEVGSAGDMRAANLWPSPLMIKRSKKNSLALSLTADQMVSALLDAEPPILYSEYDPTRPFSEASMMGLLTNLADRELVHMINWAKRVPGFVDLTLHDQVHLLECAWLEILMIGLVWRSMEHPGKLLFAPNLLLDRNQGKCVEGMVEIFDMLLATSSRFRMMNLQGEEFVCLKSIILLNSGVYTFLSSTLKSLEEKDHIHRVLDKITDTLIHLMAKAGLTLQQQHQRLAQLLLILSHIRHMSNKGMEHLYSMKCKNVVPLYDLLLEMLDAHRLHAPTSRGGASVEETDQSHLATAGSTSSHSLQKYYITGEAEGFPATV
Chain of Peroxisome proliferator-activated receptor delta (Homo sapiens) (Q03181 whole entry, looked up): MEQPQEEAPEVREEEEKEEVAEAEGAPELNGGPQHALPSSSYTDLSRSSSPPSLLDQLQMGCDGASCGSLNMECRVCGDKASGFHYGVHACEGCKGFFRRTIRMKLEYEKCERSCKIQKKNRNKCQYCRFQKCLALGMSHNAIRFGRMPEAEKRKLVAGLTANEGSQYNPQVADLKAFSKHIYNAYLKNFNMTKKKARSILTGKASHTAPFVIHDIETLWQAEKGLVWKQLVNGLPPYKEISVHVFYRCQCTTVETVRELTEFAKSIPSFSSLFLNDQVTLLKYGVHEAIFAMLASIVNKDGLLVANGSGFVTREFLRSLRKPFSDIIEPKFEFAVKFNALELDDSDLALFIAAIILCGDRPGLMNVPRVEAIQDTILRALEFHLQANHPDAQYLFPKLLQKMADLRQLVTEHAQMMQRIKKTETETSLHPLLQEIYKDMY
Chain of Voltage-gated inwardly rectifying potassium channel KCNH2 (Homo sapiens) (Q12809 whole entry, looked up): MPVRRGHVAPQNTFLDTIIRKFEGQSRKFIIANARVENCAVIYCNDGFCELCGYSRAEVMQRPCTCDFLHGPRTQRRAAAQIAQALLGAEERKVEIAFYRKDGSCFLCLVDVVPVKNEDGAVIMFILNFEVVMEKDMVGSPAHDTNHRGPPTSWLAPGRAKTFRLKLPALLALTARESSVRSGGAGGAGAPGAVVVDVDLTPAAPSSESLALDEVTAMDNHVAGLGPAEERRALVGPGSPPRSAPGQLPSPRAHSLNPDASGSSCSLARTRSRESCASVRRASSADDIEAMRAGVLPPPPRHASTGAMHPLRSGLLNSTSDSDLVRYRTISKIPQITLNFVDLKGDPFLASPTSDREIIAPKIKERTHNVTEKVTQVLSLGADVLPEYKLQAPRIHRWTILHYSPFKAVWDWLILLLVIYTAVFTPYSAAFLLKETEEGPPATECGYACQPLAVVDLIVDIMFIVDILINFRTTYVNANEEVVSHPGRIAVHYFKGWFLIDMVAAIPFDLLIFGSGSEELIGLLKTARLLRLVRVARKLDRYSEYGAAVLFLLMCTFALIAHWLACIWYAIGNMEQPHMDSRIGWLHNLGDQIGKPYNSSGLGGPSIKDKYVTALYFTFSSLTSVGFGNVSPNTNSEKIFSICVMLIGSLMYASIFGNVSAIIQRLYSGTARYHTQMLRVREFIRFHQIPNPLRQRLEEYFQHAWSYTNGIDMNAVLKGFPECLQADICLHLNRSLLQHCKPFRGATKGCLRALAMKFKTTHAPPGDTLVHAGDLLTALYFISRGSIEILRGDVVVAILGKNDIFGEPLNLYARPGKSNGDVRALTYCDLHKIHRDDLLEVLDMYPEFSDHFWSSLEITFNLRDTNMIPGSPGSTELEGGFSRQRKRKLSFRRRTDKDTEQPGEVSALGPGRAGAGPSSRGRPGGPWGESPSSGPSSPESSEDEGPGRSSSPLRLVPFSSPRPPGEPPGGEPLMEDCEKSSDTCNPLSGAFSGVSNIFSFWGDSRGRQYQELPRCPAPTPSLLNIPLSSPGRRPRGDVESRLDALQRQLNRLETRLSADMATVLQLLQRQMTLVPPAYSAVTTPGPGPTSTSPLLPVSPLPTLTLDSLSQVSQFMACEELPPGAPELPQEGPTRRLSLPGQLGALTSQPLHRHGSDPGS
Chain of Glucocorticoid receptor (Homo sapiens) (P04150 whole entry, looked up): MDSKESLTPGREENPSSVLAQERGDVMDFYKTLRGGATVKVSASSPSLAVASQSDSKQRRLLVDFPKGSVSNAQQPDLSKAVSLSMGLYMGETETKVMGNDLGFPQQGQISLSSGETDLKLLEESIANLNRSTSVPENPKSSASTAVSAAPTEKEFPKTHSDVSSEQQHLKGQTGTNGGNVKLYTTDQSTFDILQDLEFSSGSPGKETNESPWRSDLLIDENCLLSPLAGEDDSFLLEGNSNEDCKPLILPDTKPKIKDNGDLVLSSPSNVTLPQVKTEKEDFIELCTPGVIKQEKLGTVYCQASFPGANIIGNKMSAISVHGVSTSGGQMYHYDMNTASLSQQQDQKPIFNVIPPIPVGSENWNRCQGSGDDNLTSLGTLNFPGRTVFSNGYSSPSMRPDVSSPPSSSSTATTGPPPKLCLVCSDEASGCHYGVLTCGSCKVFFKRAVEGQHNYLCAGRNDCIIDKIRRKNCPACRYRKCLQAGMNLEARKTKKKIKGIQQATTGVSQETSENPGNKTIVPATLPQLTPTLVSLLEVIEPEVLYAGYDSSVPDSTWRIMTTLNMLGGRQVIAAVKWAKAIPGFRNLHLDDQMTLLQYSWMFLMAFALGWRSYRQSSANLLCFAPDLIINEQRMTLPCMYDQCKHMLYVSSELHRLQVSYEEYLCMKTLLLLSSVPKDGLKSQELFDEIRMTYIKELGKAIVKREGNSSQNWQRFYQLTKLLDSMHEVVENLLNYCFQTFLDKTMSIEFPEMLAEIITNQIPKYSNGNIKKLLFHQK

Regarding `Nc1ccc([N+](=O)[O-])cc1[N+](=O)[O-]`, the results for the Potency in [1], in experiment [2] and in experiment [14] were 10 µM (active), 20 µM (active) and 33.5 µM (active), respectively. For the same compound, the result in experiment [3], in [8], in experiment [9] and in [10] was inactive. Also, the Potency entry in experiment [4], in [5], in experiment [6], in experiment [7], in experiment [11] and in experiment [12] was “inactive” throughout. Moreover, the activation in experiment [13] was -1.37% (inactive); in experiment [15], 0.484% (inactive).
In the case of `Cc1cc(Cl)ccc1O`, the Potency entry in experiment [1], in [2], in experiment [16], in experiment [4], in experiment [5] and in experiment [11] was “inactive” throughout. For the same compound, the Potency result in experiment [12] and in experiment [14] was “inactive” each time. In addition, the activation in experiment [17] was 0.519% (inactive); in experiment [13] it was 0.374% (inactive); in experiment [15] it was 0.484% (inactive). For the same compound, the call in [9] and in [10] was inactive.
Take `Nc1ccc(-c2ccccc2)cc1`: the Potency result in experiment [1], in [2], in experiment [16], in experiment [4], in experiment [5] and in [6] was “inactive” in each case. In addition, the Potency entry in [7] is “inactive”. Also, the call in experiment [9] was inactive. Also, in experiment [13], the activation was -0.257% (inactive).
Regarding `CCSC(=O)N1CCCCCC1`, the Potency result in [2], in [16], in [5], in [6], in experiment [7] and in [11] was “inactive” in each case. The Potency entry in experiment [12] and in experiment [14] was “inactive” in each case. The compound was classed as inactive in experiment [3], in [9], in [19] and in [10]. Moreover, in experiment [18], the max response is -18%. Besides, the Potency in [20] was 66.8 µM (active). For the same compound, the activation was 0.506% (inactive) and -0.843% (inactive) in experiment [13]; -0.667% (inactive) and 0.714% (inactive) in experiment [15].
Consider `Cc1cc(-c2ccc(N)c(C)c2)ccc1N`, for which the Potency entry in [1], in experiment [16], in experiment [4], in experiment [5], in experiment [6] and in [11] was “inactive” in each case. Moreover, the Potency entry in experiment [12] and in experiment [14] was “inactive” each time. The compound was classed as inactive in experiment [3] and in experiment [10]. Also, the Potency in [7] was 22.4 µM (active); in experiment [20], 12.2 µM (active) and 6.86 µM (active).
For the compound `CCCCC(=O)Cl`, the Potency result in experiment [1], in [2], in experiment [16], in experiment [4], in [5] and in experiment [14] was “inactive” each time. The result in [3], in experiment [8], in [9] and in experiment [19] was inactive. Moreover, the max response in [18] was found to be 20%. Further, in experiment [13], the activation was -1.31% (inactive).
On to `CCOP(=S)(OCC)Oc1nc(Cl)c(Cl)cc1Cl`, for which the Potency result in experiment [2], in experiment [16], in [4], in experiment [5], in [6] and in experiment [7] was “inactive” each time. Further, the Potency result in experiment [11] was “inactive”. The call in [3], in experiment [8], in experiment [9], in experiment [19] and in experiment [10] was inactive. Besides, the values for the activation in experiment [17], in [13] and in [15] were 0.796% (inactive) [middle of 4 runs], -1.28% (inactive) [middle of 4 runs] and 12% (inactive), respectively. Also, the max response in experiment [18] stood at 21.6%. Moreover, the Potency in [20] is 37.6 µM (active) [middle of 4 runs].
On to `Cc1ccc2c(c1N)C(=O)c1ccccc1C2=O`, for which the Potency in experiment [1] is 25.1 µM (active); in experiment [20], 21.1 µM (active) and 17.2 µM (active); in experiment [15], 28.2 µM (active). Moreover, the Potency result in experiment [16], in experiment [4], in experiment [5], in [6] and in [11] was “inactive” each time. The activation in experiment [17] was -11.3% (inactive) and -4.68% (inactive); in [13], 0.359% (inactive) and 2.04% (inactive). For the same compound, the compound was classed as inactive in experiment [8] and in experiment [9].
